Hits are enriched below; roughly 6.5% of the tested compounds scored in any of these assays.
PMK inhibit – blocks S. pneumoniae phosphomevalonate kinase. purified PMK, PK/LDH-coupled NADH absorbance 340 nm. AID 539. 65,000 compounds, 0.49% hits. inhibition, % at 10 µM;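 active means top-ranked compounds by inhibition in the single 10 µM screen, taking a fixed number of the strongest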;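 further: 0% = full reaction with DMSO carrier and 100% = background rate without enzyme reaction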
Spn DPM-DC inh – blocks S. pneumoniae diphosphomevalonate decarboxylase; purified DPM-DC, PK/LDH coupled NADH fluorescence; calls only at 10 µM; 65,000 compounds, 0.49% hits;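 active means the 320 compounds with the highest percent inhibition in the single-dose primary screen, excluding strongly autofluorescent ones, cut at about 32% in these data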;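 further: kinetic rate of NADH fluorescence loss reporting ADP formed by the decarboxylase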
NADH coupling – inhibition of NAD/NADH coupling enzymes, library profiling. coupled PK/LDH NADH assays, four targets. IC50, µM (highest dose often 10 µM), for inactives: at the top dose inhibition. 65,000 compounds, 0.02% hits. AID 774;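 active means single-dose screening hits from any of four coupled enzyme assays that gave an IC50 when retested across doses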;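 further: the DPM-DC format reads NADH fluorescence rather than 340 nm absorbance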
Autofluor 339 – intrinsic fluorescence of library compounds, ex339/em460 – biochemical, MLSMR library, data from DPM-DC assay, artefact control, profiling panel. compound autofluorescence, ex339/em460 nm, NADH buffer; active compounds read high; 1 = no-compound wells, NADH background. 65,000 compounds, 5.5% hits. fluorescence fold increase at 10 µM;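 active means at 10 µM, mean starting fluorescence two-fold or more over control wells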;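 further: signal is the first read of a kinetic run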
A340 absorber – compound absorbs light at 340 nm | fold change at 10 µM | AID 708 | compound absorbance at 340 nm, fold over control | 65,000 tested, under 10 active;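 active means at 10 µM dose, initial 340 nm absorbance at least 2 fold that of control wells; inactive means change under 2 fold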;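 further: initial absorbance extrapolated from kinetic A340 decline of NADH oxidation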
MK inhibit – blocks S. pneumoniae mevalonate kinase; purified MK, PK/LDH-coupled NADH absorbance 340 nm; AID 555; inhibition, % at 10 µM; 65,000 compounds, 0.48% hits;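 active means ranked among the strongest by inhibition in the single 10 µM screen, a fixed top-ranked set picked for dose follow-up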
Starred values were filed as active, the others as inactive; i = inactive; / = not tested or not shown; + = active, no number.

SMILES | PMK inhibit | Spn DPM-DC inh | NADH coupling | Autofluor 339 | A340 absorber | MK inhibit
COCC(=O)N(Cc1cc2cc(OC)ccc2[nH]c1=O)c1ccc(C)cc1 | 16 | / | 9% | 2.1* | 1.1 | 1
Cc1ccc2nc(-c3ccccn3)oc2c1 | 17 | i | 16% | 3* | 1 | 11
CCCc1cc2c(=O)c(-c3ccccn3)c(C)oc2cc1O | 10 | / | 5% | 2.1* | 1.1 | 0
COc1cc(NC(=O)c2cc(-c3ccco3)on2)c(OC)cc1Cl | 5 | / | 5% | 4.6* | 1.1 | 5
CCCNC(=O)NC(C(=O)OC)C12CC3CC(CC(C3)C1)C2 (stereo not given) | 17 | i | 5% | 1 | 0.98 | 0
Cc1cccc(N(CC(=O)NC2CCCC2)C(=O)CCCC(=O)Nc2ccccn2)c1 | 17 | i | 6% | 1.1 | 0.99 | 0
CCOC(=O)c1c(NC(=O)c2cc(C3CC3)on2)sc(C(C)=O)c1C | 0 | i | 0% | 1.2 | 1.1 | 0
Cc1noc(C)c1COC(=O)COc1ccc2c(C)cc(=O)oc2c1 | 0 | i | 4% | 1.6 | 1.1 | 0
CCCOc1ccc2oc(=O)c3c(c2c1)CCCN3C(=O)CN1CCN(c2ncccn2)CC1 | 8 | i | 15% | 1.9 | 1.1 | 15
COc1ccc(-n2nc3c(c2NC(=O)C2CCCC2)CS(=O)C3)cc1 (stereo not given) | 11 | i | 6% | 1.1 | 1.1 | 7
COc1cc(NC(=O)c2ccc3c(c2)OCO3)ccc1NC(=O)C(C)C | 7 | i | 7% | 1.5 | 1.1 | 0
CC(C)CCn1c(N)c(S(=O)(=O)c2cccs2)c2nc3ccccc3nc21 | 13 | / | 3% | 3* | 1 | 1
O=C1c2ccccc2NC(c2ccccn2)N1c1ccc(Cl)cc1 (stereo not given) | 14 | / | 10% | 4.8* | 0.98 | 5
COCCNCC(=O)C12CC3CC(CC(C3)C1)C2 | 0 | i | 2% | 1.1 | 1 | 7
Cc1cccc(C)c1NC(=O)Cn1c(=O)n(CCCC(=O)NCc2ccco2)c(=O)c2sccc21 | 13 | i | 6% | 1 | 1 | 5
CCOc1nc(-c2ccccc2)ccc1-c1noc(-c2ccco2)n1 | 19 | i | 16% | 2.6* | 1 | 0
CON(C)c1nc(OCCNC(=O)COc2ccc(Cl)cc2C)nc(N(C)C)n1 | 0 | i | 0% | 1.1 | 1 | 0
CC(C)C(=O)N(Cc1cc2ccccc2[nH]c1=O)C(C)(C)C | 5 | i | 4% | 1.2 | 1 | 8
CCc1cc2c3c(c(=O)oc2cc1OC)CCCC3 | 11 | / | 7% | 3.8* | 1.1 | 2
COc1cccc(-c2nnc(SCC(=O)Nc3ccc(S(N)(=O)=O)cc3)n2C)c1 | 16 | i | 5% | 1 | 0.99 | 0
Cc1cccc(N(CC(=O)NC2CCCCC2)C(=O)CCC(=O)Nc2cc(C)ccn2)c1 | 6 | i | 6% | 1.1 | 1 | 12
c1ccc(CCn2nnnc2C(c2cccs2)N2CCOCC2)cc1 (stereo not given) | 25* | i | 3% | 1.1 | 1 | 0
CCOC(=O)Nc1oc2ccccc2c(=O)c1CN1CCOCC1 | 5 | i | 8% | 2.2* | 1 | 6
O=C(Nc1ccccc1C(=O)NCc1ccco1)c1ccco1 | 12 | i | 4% | 1.1 | 1 | 0
COCCN(C(=O)CCC(=O)Nc1ccccn1)C(C(=O)NC1CCCC1)c1ccc(OC)cc1 (stereo not given) | 24 | i | 4% | 1 | 0.98 | 5
COc1ccc2nc(SCC(=O)N3CCCCCC3)c(C#N)cc2c1 | 4 | i | 8% | 1.3 | 1 | 12
O=c1[nH]c2cc3c(cc2cc1CN(CC1CCCO1)S(=O)(=O)c1ccc(Cl)cc1)OCCO3 (stereo not given) | 8 | i | 7% | 2.6* | 1.1 | 9
Cc1c(O)c(CN2CCCCC2)cc2c3c(c(=O)oc12)CCC3 | 5 | / | 2% | 2.5* | 1 | 0
COc1ccc(C2C3=C(CC(C)(C)CC3=O)Nc3n[nH]c(C)c32)cc1 (stereo not given) | 0 | / | 2% | 2.3* | 1.1 | 4
CCCCNC(=O)c1c(N)n(/N=C/c2cccnc2)c2nc3ccccc3nc12 | 2 | i | 6% | 1.2 | 1.1 | 11

High-throughput results from PubChem BioAssay.
